Experimental data as given in ChEMBL document CHEMBL1961873, “Compounds: GSK PKIS; Assays: Nanosyn kinase panel” (2012).

Experiments:
[1] = molecular target: Death-associated protein kinase 1 (Homo sapiens) (UniProt P53355); settings: at 1 µM;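 further: each value is a mean inhibition figure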
[2] = molecular target: T1, Serine/threonine-protein kinase DCLK2 (Homo sapiens) (UniProt Q8N568); settings: at 0.1 µM
T1 sequence (whole entry): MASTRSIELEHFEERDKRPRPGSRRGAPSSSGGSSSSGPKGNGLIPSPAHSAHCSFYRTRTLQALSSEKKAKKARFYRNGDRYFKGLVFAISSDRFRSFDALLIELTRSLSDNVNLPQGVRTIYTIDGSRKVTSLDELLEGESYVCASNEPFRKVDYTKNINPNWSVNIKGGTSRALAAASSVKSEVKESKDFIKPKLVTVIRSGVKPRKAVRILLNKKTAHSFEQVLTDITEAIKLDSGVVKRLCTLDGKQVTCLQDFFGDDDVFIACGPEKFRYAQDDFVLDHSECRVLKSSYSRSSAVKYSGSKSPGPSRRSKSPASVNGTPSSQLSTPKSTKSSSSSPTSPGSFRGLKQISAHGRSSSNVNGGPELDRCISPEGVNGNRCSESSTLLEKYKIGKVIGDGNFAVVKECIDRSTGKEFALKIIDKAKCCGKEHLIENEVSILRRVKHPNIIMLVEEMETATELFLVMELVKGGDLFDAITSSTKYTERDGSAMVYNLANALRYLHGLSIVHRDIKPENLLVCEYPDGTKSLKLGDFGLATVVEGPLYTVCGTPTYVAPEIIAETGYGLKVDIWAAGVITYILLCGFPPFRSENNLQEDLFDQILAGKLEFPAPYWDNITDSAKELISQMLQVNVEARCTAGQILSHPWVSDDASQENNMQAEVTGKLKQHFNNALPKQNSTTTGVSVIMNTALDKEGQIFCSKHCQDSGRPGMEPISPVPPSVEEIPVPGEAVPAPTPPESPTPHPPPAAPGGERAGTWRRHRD

[3] = molecular target: T1, Serine/threonine-protein kinase DCLK2 (Homo sapiens); settings: at 1 µM
[4] = molecular target: MAP kinase-activated protein kinase 2 (Homo sapiens) (UniProt P49137); settings: at 0.1 µM
[5] = molecular target: MAP kinase-activated protein kinase 2 (Homo sapiens) (UniProt P49137); settings: at 1 µM
[6] = molecular target: MAP kinase-activated protein kinase 3 (Homo sapiens) (UniProt Q16644); settings: at 0.1 µM
[7] = molecular target: MAP kinase-activated protein kinase 3 (Homo sapiens) (UniProt Q16644); settings: at 1 µM
[8] = molecular target: Serine/threonine-protein kinase MARK1 (Homo sapiens) (UniProt Q9P0L2); settings: at 0.1 µM
[9] = molecular target: Serine/threonine-protein kinase MARK1 (Homo sapiens) (UniProt Q9P0L2); settings: at 1 µM
[10] = molecular target: MAP/microtubule affinity-regulating kinase 3 (Homo sapiens) (UniProt P27448); settings: at 0.1 µM
[11] = molecular target: MAP/microtubule affinity-regulating kinase 3 (Homo sapiens) (UniProt P27448); settings: at 1 µM
[12] = molecular target: T2, MAP/microtubule affinity-regulating kinase 4 (Homo sapiens) (UniProt Q96L34); settings: at 0.1 µM
T2 sequence (whole entry): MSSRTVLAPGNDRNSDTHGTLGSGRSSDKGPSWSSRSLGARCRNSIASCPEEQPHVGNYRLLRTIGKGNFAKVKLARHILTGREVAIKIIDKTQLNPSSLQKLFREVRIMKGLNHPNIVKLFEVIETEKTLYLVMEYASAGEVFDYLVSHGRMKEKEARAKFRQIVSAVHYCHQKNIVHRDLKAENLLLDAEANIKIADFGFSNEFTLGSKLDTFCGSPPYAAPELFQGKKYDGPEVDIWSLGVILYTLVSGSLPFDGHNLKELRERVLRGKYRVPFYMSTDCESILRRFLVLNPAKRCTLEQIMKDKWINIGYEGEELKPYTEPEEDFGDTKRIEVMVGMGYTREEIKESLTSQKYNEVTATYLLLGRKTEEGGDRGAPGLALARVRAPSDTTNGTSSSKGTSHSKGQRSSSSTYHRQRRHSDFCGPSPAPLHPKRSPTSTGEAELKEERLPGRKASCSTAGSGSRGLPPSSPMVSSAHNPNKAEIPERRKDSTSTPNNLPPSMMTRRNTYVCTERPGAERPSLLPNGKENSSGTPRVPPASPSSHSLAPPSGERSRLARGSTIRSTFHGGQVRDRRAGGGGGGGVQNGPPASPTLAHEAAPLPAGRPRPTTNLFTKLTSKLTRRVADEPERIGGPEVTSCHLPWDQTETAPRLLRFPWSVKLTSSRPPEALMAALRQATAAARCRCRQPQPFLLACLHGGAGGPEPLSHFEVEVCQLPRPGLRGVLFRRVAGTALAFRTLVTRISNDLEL

[13] = molecular target: T2, MAP/microtubule affinity-regulating kinase 4 (Homo sapiens); settings: at 1 µM
[14] = molecular target: Maternal embryonic leucine zipper kinase (Homo sapiens) (UniProt Q14680); settings: at 0.1 µM
[15] = molecular target: Maternal embryonic leucine zipper kinase (Homo sapiens) (UniProt Q14680); settings: at 1 µM
[16] = molecular target: MAP kinase-interacting serine/threonine-protein kinase 1 (Homo sapiens) (UniProt Q9BUB5); settings: at 0.1 µM
[17] = molecular target: MAP kinase-interacting serine/threonine-protein kinase 1 (Homo sapiens) (UniProt Q9BUB5); settings: at 1 µM
[18] = molecular target: MAP kinase-interacting serine/threonine-protein kinase 2 (Homo sapiens) (UniProt Q9HBH9); settings: at 0.1 µM
[19] = molecular target: MAP kinase-interacting serine/threonine-protein kinase 2 (Homo sapiens) (UniProt Q9HBH9); settings: at 1 µM
[20] = molecular target: Serine/threonine-protein kinase MARK2 (Homo sapiens) (UniProt Q7KZI7); settings: at 0.1 µM;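 further: mean percent inhibition of PAR-1Balpha kinase activity, reported from the GSK PKIS screen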

Chain of Maternal embryonic leucine zipper kinase (Homo sapiens) (Q14680 whole entry, looked up): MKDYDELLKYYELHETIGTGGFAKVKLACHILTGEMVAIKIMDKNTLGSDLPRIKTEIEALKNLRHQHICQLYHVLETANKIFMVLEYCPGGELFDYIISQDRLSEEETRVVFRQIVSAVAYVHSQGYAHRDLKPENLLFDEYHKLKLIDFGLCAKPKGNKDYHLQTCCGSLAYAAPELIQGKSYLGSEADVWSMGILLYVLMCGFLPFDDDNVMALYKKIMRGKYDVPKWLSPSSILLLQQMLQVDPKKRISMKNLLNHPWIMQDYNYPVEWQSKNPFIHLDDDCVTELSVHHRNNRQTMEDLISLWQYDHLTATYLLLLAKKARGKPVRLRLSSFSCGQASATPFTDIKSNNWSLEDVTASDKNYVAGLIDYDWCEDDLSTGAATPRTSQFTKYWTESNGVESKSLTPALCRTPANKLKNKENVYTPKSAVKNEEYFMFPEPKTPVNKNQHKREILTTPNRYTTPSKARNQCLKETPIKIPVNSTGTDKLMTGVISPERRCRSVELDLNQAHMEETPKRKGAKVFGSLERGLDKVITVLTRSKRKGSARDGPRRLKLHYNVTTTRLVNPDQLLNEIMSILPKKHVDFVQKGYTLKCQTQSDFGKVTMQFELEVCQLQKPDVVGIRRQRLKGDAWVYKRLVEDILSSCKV
Chain of MAP kinase-interacting serine/threonine-protein kinase 2 (Homo sapiens) (Q9HBH9 whole entry, looked up): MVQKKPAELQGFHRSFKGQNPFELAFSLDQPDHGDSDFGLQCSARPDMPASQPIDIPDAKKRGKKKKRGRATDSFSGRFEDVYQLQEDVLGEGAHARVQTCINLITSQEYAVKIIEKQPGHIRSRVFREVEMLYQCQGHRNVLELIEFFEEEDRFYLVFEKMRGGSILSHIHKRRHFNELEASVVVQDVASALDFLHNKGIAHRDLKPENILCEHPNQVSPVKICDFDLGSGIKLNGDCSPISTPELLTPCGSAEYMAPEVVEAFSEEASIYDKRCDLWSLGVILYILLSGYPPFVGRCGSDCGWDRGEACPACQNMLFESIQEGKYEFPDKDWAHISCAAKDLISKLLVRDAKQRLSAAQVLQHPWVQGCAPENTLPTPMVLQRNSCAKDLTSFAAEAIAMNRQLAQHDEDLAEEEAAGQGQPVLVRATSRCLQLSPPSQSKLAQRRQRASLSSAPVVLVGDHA
Chain of MAP kinase-activated protein kinase 2 (Homo sapiens) (P49137 whole entry, looked up): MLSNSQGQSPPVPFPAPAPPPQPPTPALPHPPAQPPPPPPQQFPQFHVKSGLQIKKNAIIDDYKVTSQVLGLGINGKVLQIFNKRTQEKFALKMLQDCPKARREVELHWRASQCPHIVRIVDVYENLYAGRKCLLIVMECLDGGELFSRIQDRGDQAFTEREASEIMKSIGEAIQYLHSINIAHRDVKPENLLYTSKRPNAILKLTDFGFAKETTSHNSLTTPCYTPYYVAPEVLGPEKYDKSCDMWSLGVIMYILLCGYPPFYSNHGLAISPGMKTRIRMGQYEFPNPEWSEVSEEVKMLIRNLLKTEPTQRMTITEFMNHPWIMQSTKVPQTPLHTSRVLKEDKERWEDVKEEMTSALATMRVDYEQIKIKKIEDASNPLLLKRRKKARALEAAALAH
Chain of MAP kinase-interacting serine/threonine-protein kinase 1 (Homo sapiens) (Q9BUB5 whole entry, looked up): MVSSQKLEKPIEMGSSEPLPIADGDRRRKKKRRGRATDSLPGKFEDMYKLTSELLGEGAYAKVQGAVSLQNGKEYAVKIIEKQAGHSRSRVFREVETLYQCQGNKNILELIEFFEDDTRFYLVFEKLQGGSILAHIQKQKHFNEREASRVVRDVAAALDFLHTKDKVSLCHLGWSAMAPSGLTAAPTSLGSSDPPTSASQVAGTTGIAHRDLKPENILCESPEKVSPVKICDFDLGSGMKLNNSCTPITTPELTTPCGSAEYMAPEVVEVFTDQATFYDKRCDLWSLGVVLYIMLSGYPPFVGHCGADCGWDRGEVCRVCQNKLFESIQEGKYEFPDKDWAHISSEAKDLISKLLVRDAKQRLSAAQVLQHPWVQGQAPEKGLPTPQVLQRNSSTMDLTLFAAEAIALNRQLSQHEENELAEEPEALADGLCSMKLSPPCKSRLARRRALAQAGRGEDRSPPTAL
Chain of Serine/threonine-protein kinase MARK1 (Homo sapiens) (Q9P0L2 whole entry, looked up): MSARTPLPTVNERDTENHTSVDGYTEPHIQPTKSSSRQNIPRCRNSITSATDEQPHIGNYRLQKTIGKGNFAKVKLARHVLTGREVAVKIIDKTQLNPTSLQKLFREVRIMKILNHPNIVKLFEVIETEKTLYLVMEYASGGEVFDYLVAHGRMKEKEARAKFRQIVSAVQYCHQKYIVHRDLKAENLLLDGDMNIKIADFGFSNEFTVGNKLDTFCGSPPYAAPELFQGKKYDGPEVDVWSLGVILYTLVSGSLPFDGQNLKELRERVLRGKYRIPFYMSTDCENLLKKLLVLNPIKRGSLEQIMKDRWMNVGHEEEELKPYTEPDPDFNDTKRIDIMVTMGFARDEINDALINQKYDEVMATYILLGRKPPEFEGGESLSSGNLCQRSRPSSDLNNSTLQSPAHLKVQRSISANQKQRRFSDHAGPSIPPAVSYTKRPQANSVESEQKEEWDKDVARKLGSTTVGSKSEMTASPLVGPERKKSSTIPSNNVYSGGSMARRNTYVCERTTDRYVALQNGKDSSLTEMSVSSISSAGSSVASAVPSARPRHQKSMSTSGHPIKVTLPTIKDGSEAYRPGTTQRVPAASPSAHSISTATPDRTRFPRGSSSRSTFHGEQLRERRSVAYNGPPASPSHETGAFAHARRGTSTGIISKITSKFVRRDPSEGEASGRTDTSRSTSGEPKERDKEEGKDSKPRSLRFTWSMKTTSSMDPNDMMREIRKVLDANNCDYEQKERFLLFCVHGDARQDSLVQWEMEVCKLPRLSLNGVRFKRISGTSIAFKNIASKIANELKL
Chain of Death-associated protein kinase 1 (Homo sapiens) (P53355 whole entry, looked up): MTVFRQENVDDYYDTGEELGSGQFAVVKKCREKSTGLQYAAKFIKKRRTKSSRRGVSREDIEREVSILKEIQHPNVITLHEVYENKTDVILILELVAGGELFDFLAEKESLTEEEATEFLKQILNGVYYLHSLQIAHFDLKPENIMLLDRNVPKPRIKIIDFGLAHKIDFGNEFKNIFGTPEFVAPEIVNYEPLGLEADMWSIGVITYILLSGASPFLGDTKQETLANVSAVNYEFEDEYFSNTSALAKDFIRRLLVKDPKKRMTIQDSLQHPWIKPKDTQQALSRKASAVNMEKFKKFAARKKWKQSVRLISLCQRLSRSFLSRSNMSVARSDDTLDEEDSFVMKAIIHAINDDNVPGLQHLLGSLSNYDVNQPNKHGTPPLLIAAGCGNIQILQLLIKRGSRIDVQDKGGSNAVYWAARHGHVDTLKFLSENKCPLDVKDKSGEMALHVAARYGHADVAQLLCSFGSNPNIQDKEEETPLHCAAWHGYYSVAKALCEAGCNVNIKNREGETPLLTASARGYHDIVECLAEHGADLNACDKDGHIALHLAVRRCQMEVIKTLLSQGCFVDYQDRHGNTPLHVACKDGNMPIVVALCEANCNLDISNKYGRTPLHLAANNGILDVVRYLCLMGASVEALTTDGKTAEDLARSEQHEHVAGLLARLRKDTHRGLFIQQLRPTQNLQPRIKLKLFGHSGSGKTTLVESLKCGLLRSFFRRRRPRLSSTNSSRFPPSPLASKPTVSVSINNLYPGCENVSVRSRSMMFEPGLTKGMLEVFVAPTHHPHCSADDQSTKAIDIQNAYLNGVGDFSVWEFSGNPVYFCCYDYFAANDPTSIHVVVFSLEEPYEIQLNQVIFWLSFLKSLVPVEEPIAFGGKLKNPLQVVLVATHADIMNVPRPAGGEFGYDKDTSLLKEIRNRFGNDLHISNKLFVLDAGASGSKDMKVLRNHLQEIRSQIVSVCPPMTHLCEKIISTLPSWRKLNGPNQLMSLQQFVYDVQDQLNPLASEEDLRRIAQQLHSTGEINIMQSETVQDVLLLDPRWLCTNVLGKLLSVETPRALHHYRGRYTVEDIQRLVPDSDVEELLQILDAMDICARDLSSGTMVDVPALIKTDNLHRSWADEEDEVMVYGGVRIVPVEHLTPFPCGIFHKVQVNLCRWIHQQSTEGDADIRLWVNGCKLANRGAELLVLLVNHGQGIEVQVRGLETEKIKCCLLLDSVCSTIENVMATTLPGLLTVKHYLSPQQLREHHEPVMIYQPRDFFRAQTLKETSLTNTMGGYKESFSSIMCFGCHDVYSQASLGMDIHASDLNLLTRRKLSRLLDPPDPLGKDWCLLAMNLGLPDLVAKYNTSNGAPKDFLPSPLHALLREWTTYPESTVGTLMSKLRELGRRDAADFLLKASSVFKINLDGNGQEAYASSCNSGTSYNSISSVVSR
Chain of MAP/microtubule affinity-regulating kinase 3 (Homo sapiens) (P27448 whole entry, looked up): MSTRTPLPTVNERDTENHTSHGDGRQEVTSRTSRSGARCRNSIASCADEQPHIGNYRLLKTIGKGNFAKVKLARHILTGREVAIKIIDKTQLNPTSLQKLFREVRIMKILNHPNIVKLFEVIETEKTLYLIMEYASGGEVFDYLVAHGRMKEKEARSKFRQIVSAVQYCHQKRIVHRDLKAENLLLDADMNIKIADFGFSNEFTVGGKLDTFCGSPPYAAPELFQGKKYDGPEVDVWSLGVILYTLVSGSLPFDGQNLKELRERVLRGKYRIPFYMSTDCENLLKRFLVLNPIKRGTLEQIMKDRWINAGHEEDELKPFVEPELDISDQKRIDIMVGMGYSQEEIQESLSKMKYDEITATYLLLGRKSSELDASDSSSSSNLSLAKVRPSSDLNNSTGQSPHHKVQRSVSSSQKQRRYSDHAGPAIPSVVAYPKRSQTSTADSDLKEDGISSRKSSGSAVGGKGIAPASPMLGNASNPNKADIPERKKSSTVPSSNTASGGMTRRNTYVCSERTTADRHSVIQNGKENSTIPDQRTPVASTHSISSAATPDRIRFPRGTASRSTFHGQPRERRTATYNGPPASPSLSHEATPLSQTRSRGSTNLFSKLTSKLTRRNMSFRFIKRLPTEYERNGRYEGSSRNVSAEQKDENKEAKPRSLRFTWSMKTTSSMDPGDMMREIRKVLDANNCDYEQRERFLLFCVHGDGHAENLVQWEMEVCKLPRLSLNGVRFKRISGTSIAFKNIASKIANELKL

| Compound | inhibition [1] | inhibition [2] | inhibition [3] | inhibition [4] | inhibition [5] | inhibition [6] | inhibition [7] | inhibition [8] | inhibition [9] | inhibition [10] | inhibition [11] | inhibition [12] | inhibition [13] | inhibition [14] | inhibition [15] | inhibition [16] | inhibition [17] | inhibition [18] | inhibition [19] | inhibition [20] |
| --- | --- | --- | --- | --- | --- | --- | --- | --- | --- | --- | --- | --- | --- | --- | --- | --- | --- | --- | --- | --- |
| NC(=O)c1cc(-c2ccc(F)cc2)cc(-c2ccncc2)c1N | 1.25% | -0.12% | -0.85% | 2.21% | 1.35% | 4.03% | 5.82% | 2.29% | 4.17% | 3.27% | -2.7% | 1.2% | 2.29% | 2.86% | 4.94% | 3.36% | 12.1% | 1.44% | 3.34% | 0.15% |
| c1ccc(-c2n[nH]cc2-c2ccnc(-c3ccc(OCCN4CCOCC4)cc3)c2)nc1 | 1.17% | 4.23% | 4.29% | 0.95% | 0.98% | 0.91% | 8% | 4.58% | 4.86% | 7.18% | 5.45% | 4.57% | 5.04% | -1.03% | 3.77% | 4.82% | 2.74% | 3.62% | 2.02% | 4.23% |
| CCC(=O)Nc1ccc(C)c(-c2ccc(C(=O)NCC3CC3)cc2)c1 | -3.18% | -0.58% | 0.48% | 0.77% | 1.21% | 6.24% | 20.1% | 0.75% | 1.92% | -0.99% | -1.15% | 1.46% | 2.23% | 5.17% | 8.13% | 2.05% | 2.8% | 0.52% | 1.17% | 0.59% |
| Fc1ccc(-c2ncn(CCCN3CCOCC3)c2-c2ccncc2)cc1 | 2.3% | -1.56% | 5.36% | -0.27% | -0.32% | 3.13% | 14.5% | 0.51% | 0.81% | 2.21% | 22% | 0.52% | 0.72% | -0.32% | -0.03% | -0.96% | 0.15% | -1.39% | -0.24% | -1.95% |
| NS(=O)(=O)c1ccc(N/N=C2\C(=O)Nc3ccc(C(=O)NCCCn4ccnc4)cc32)cc1 | 14.2% | 1.59% | 2.86% | 4.69% | 5.55% | 9.93% | 10.6% | 5.69% | 22.3% | 1.88% | 5.47% | 3.39% | 14.6% | 6.78% | 46.9% | 7.7% | 16.8% | 3.98% | 14.2% | 1.13% |
| NC(=O)Cc1ccccc1Oc1nccc(-c2c(-c3ccc(F)cc3)ncn2C2CCNCC2)n1 | 4.92% | 0.97% | 0.45% | 0.74% | 0.89% | 13.4% | 28.7% | 2.13% | 4.3% | 9.03% | 5.15% | 1.54% | 1.97% | 1.5% | 5.18% | 1.93% | 1.72% | 0.62% | 0.77% | 1.48% |
